Assay results: PubChem BioAssay AID540364 (The Scripps Research Institute Molecular Screening Center, 2011)
About 2,000 (0.56%) of roughly 360,000 compounds were called active. This excerpt belongs to a sample that is enriched for actives. Unmarked numbers belong to inactive results.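 Rule for the calls: active = activation above the average of all compounds screened plus 3 SD, cutoff fixed separately per campaign (cut at about 7.5% in these data); inactive = the rest.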

Assay: FXN promoter activators, primary screen, cell-based, luciferase luminescence, HEK293 lucGAA850 (AID 540364);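 note: 0% = DMSO wells and 100% = 10 µM SAHA wells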
Settings: HEK293 lucGAA850 FXN promoter luciferase reporter, 24 h; at 6 µM; stronger effect = higher value; percent of 10 µM SAHA response
For `Cc1ccc(C(=O)N/C(=C/c2cccs2)C(=O)NCC2CCCO2)cc1` (stereo not drawn), the activation was 0.61%. With `COc1ccc(N(CC(=O)N2CCCCCC2)S(=O)(=O)c2ccccc2)cc1` the activation was -0.03%. `COc1ccc2c(c1)C(=C(C#N)C#N)C(=O)N2CCc1ccccc1` showed an activation of 1.6%. In the case of `C[C@H](CO)N1C[C@H](C)[C@@H](CN(C)S(=O)(=O)c2ccc(Oc3ccccc3)cc2)OCc2cn(nn2)CCCC1=O`, the activation is reported as -2.73%. For `COC(=O)CNC(=O)c1ccccc1[N+](=O)[O-]`, the activation was 1.03%. For `Cc1ccccc1Nc1c([N+](=O)[O-])ccc2nonc12`, the activation was 8.33% (active). Work on `COc1ccccc1CNC(=O)c1ccc(N(C)S(=O)(=O)c2ccc(C)cc2)cc1` yielded an activation of 0.45%. `Cn1nnnc1SCc1cc(=O)[nH]c2ccccc12` showed an activation of 0.27%. Compound `Cc1cc(C)n2nc(C(=O)NC(C)(C)C)nc2n1` has an activation of -0.66%. In the case of `CCOCCCNC(=O)c1cc2c(=O)n3ccccc3nc2s1`, the activation is reported as 3.92%. Compound `O=C(NCc1ccco1)c1cc2sccc2n1Cc1ccc(F)cc1` has an activation of 0.82%. With `COc1ccc(-c2nnc(SCC(=O)c3cccs3)o2)c(OC)c1` the activation was 7.8% (active). `CSc1nc2c(c(=O)[nH]1)C(c1cccc(Cl)c1Cl)CC(=O)N2` (stereo not drawn) gave an activation of -1.23%. Work on `Cc1cc(C)nc(SC(C)C(=O)N/N=C/c2cccs2)n1` (stereo not drawn) yielded an activation of -1.1%. `COc1ccc(OC)c(S(=O)(=O)N(C)CC(=O)N2CCN(c3ccccc3)CC2)c1` gave an activation of -1.26%. `COc1ccc2[nH]c3nc(SCC(=O)NC4CC4)nnc3c2c1` showed an activation of 0.57%. With `O=C(N/N=C\c1cc2c(cc1Cl)OCO2)c1ccc(Br)s1` the activation was 1.53%. `O=C(Nc1ccc(Cl)cn1)c1ccccc1-c1ccccc1` gave an activation of 0.22%. `COc1ccc(CNC(=O)c2c(C)cc(=O)oc2C)cc1OC` gave an activation of -0.25%. Compound `Cc1ccc(S(=O)(=O)N(CC(=O)N/N=C/c2ccc(F)cc2)c2cccc3cccnc23)cc1` has an activation of -4.8%. For `Cc1ccn2c(-c3csc(Nc4ccc(C(=O)O)cc4)n3)c(C)nc2c1`, the activation was 1.81%. With `CC(Sc1nc2c([nH]c3ccccc32)c(=O)n1C)c1ccccc1` (stereo not drawn) the activation was 13.8% (active). In the case of `O=c1[nH]cnc2c1c(-c1ccccc1)cn2-c1ccc(F)cc1`, the activation is reported as 8.36% (active). `O=c1c2c(-c3ccccc3)ccnc2[nH]n1-c1ccccc1` showed an activation of 2.17%. For `Cc1cccc(C)c1N1C(=O)CN(Cc2ccccc2)C1=S`, the activation was 2.98%. `O=C(CCC(=O)Nc1ccccc1)N/N=C/c1ccccc1F` gave an activation of 0.15%. For `CCOC(=O)c1cc2cc(C)ccc2[nH]1`, the activation was 7.85% (active). `Fc1ccc2nc(Nc3nc4c(s3)CCCC4)sc2c1` gave an activation of 5.51%. `CCOc1cc(/C=C2\SC(N3CCCCC3)=NC2=O)ccc1O` showed an activation of 1.52%. `Cc1ccc(CNC(=O)Nc2nnc([C@H]3C[C@H](O)[C@@H](CO)O3)s2)cc1` gave an activation of 0.3%. Compound `COc1ccccc1N(CC(=O)Nc1ccc(C)cc1Cl)S(=O)(=O)c1cccs1` has an activation of 0.98%. In the case of `O=C(NCCCn1ccnc1)c1cc(-c2ccccc2)on1`, the activation is reported as 20.8% (active). With `Cc1ccc(C(=O)NNC(=O)c2cc3cc4ccccc4nc3s2)cc1` the activation was -0.4%. For `Cc1cc(C)n2nc(CNS(=O)(=O)c3c(F)c(F)c(F)c(F)c3F)nc2n1`, the activation was 8.27% (active). Work on `COc1ccc(Cl)cc1NC(=O)CN(C)C(=O)CNC(=O)C12CC3CC(CC(C3)C1)C2` yielded an activation of 1.23%. In the case of `Cn1c(CCN2CCCCCC2)nc2cc(NC(=O)Nc3ccccc3)ccc21`, the activation is reported as 10.5% (active). Work on `CCN(C[C@H]1N[C@@](CC)(C(=O)OC)[C@H]2C(=O)N(Cc3ccccc3)C(=O)[C@@H]12)S(=O)(=O)c1ccccc1` yielded an activation of 3.23%. With `Cc1noc(C)c1NC(=O)Nc1ccc2c(c1)C(=O)N([C@H](C)CO)C[C@H](C)[C@@H](CN(C)S(=O)(=O)c1cn(C)cn1)O2` the activation was 0.14%. In the case of `CCOC(=O)c1cc2c(=O)n3ccccc3nc2n(CC(C)C)c1=NC(=O)c1c(-c2c(F)cccc2Cl)noc1C`, the activation is reported as 8.16% (active). `O=C1CCN(C(=O)Nc2ccccc2)N1` showed an activation of -0.46%. Compound `O=C(O)c1ccc(N/N=C/c2ccc3ncccc3c2)cc1` has an activation of -3.19%. Work on `COC(=O)CCc1sc(Nc2ccc(Br)cc2)nc1-c1ccc(OC)cc1` yielded an activation of 2.66%. For `Cc1cccc(NC(=O)CN2CCCN(S(=O)(=O)c3ccc(Br)s3)CC2)c1`, the activation was 0.67%. For `CN1C(=O)/C(=C\c2cc(Br)cs2)c2ccccc21`, the activation was 9.69% (active). `CC(=O)CCS(=O)(=O)c1ccc(C)c(C)c1` gave an activation of 0.08%. Compound `O=C(O)c1ccccc1N=N/C(=N/Nc1cc(S(=O)(=O)O)ccc1O)c1ccccc1` has an activation of -1.25%. With `Cc1c(Br)c([N+](=O)[O-])nn1C(C)C(=O)Nc1nccs1` (stereo not drawn) the activation was 1.64%. For `COc1cc(C#Cc2ccc3cc(CCCO)oc(=O)c3c2)cc(OC)c1`, the activation was 7.61% (active). Compound `COc1ccc2cc(CCl)c(Cl)nc2c1` has an activation of 2.75%. With `O=C1[C@H]2[C@@H](c3ccc(F)cc3)N3C(=O)N(c4ccc(C(F)(F)F)cc4)C(=O)[C@@]3(Cc3ccccc3)[C@H]2C(=O)N1C1CCCCC1` the activation was 7.65% (active). Work on `COc1ccc(C2NC(=O)C(=O)/C2=C(\O)c2ccc(Cl)cc2)cc1OC` (stereo not drawn) yielded an activation of -0.36%. With `O=C(N[C@H]1C/C=C\C(c2cccc(F)c2)N(Cc2ccccc2)C(=O)C1)OCC1c2ccccc2-c2ccccc21` (stereo partly drawn) the activation was -2.16%. In the case of `CCN(CC)CCNS(=O)(=O)c1ccc(/C=C/C(=O)O)cc1`, the activation is reported as 3.64%. With `COC(=O)CSc1snnc1-c1ccc(Cl)c(Cl)c1` the activation was 2.88%. Work on `CC1C/C(=N/NC(=O)c2cccs2)CC(C)(C)C1` (stereo not drawn) yielded an activation of 2.63%. `COc1ccc(Nc2nc(NCc3ccco3)nc(N/N=C/c3ccccc3Cl)n2)cc1` showed an activation of 0.27%. For `N#CCCCn1c(O)c(N=NC(=O)C(O)c2ccccc2)c2ccccc21` (stereo not drawn), the activation was 1.76%. With `C[C@@]12C(=O)N(c3cccc(Br)c3)C(=O)N1[C@H](c1ccc(Cl)cc1)[C@@H]1C(=O)N(C3CCCCC3)C(=O)[C@@H]12` the activation was 7.88% (active).
